Values joined by “and” are separate entries in the source; they are usually repeats but may differ in a detail not shown here. Equal entries are not always repeated. Results filed as inconclusive are left out. Active and inactive are the calls of the source. Calls follow the shape of the dose curve; as a rule, active = well fitted inhibition curve with a large enough effect; inconclusive = small, poorly fitted or top-dose-only effect; inactive = flat fitted curve, though single readings scatter. Where a SMILES comes first, the peptide text is derived from it. The star is where a group is joined. Cbz = O=C(OCc1ccccc1)*; CH2Cl = ClC*
% is scaled to controls: 0 for no effect and ±100 for the full control effect; potency is read from the fitted curve at half-maximal effect.

A short description of this assay: Primary qHTS for inhibitors of nuclear receptor binding SET domain protein 2 (NSD2) in an isogenic RCH-ACV NSD2 p.E1099K mutant (9B) (AID 1645876). Also: nearly all actives have a fitted effect of over 70% in size. Particulars: RCH-ACV (leukaemia line) NSD2 E1099K (9B) viability, CellTiter-Glo, 72 h; series mostly up to 44.9 µM.
For `C=C(C)C(=O)O[C@H]1[C@H]2C(=C)C(=O)O[C@@H]2C[C@@H](C)[C@@H]2O[C@@H]2C(=O)[C@](C)(O)[C@@H]1OC(=O)C(=C)C`, the Potency was 1.78 µM (active).

As to `CC(C)CCNC(=O)[C@H](CC(C)C)NC(=O)[C@H]1O[C@@H]1C(=O)O`, the Potency entry was “inactive”.

On to `C=C1C(=O)O[C@H]2C3=C(C)CCC[C@]3(C)C(=O)C[C@@H]12`, for which the Potency is 1.83 µM (active).

For the molecule `COC1CC(O[C@H]2CC[C@]3(C)C4CC[C@]5(C)C(C6=CC(=O)OC6)=CCC56OC46CC[C@@H]3C2)OC(C)C1O[C@@H]1O[C@H](CO[C@@H]2O[C@H](CO)[C@@H](O)[C@H](O)[C@H]2O)[C@@H](O)[C@H](O)[C@H]1O` (some centres undefined), the Potency is 1.54 µM (active).

Regarding `C=C(C)C(=O)O[C@H]1C[C@@](C)(O)C2(O)CCC(C)(/C=C3/OC(=O)C(COC)=C31)O2` (some centres undefined), the Potency was 1.42 µM (active).

On to `N#Cc1ccc(O[C@@H]2c3ccccc3C[C@H]2N2CCC[C@@H](N)C2)c(Cl)c1`, for which the Potency was 20.5 µM (active).

On to `CCc1cccc(CC)c1-n1c(C=C(C)C)c(C(=O)N2CCNCC2)cc(-c2nc(-c3ccc(C(F)(F)F)cc3)cs2)c1=O`, for which the Potency was 8.93 µM (active).

As to `COc1cccc(NCCC2(c3ccccc3)CC(C)(C)OC(C)(C)C2)c1`, the Potency result is “inactive”.

For the molecule `COc1cc(F)c(F)c(Nc2ccc(I)cc2F)c1NS(=O)(=O)C1(CC(O)CO)CC1` (centres undefined), the Potency was 18.3 µM (active).

As for `O=C1Nc2ccccc2-c2nc3ccccc3c(=O)n2-c2c(O)cccc21`, the Potency entry was “inactive”.

In the case of `Nc1nc(Cl)nc2c1ncn2C1OC(CO)C(O)C1F` (centres undefined), the Potency is 0.0092 µM (active).

For `Cc1[nH]c2ccccc2c1CCNCc1ccc(/C=C/C(=O)NO)cc1`, the Potency was 18.3 nM (active) and 52.5 nM (active).

For the molecule `C/C(=C/C=C\C=C\Cc1cnco1)[C@@H](O)C(C)(C)C(N)=O`, the Potency result is “inactive”.

`O=c1ccc2ccc(OCCCCN3CCN(c4cccc5sccc45)CC3)cc2[nH]1`: the Potency is 14.5 µM (active).

On to `C=C1C(=O)O[C@@H]2C(OC(=O)/C(C)=C\C)/C(C)=C\C(=O)/C=C(\C)C[C@H](O)[C@@H]12` (some centres undefined), for which the Potency was 2.26 µM (active).

Take `C=C1C(=O)O[C@H]2C[C@@H](C)[C@@H]3CCC(=O)[C@@]3(C)C[C@H]12`: the Potency is 3.65 µM (active).

Turning to `CC(C)C[C@@H](C(=O)N[C@@H](Cc1ccc(OCc2ccccc2)cc1)C(=O)NC(C)(C)C)N(C)Cc1ccc(C(C)(C)C)cc1`, the Potency entry is “inactive”.

As to `COCCNCc1ccc(-c2cc3nccc(Oc4ccc(NC(=O)C5(C(=O)Nc6ccc(F)cc6)CC5)cc4F)c3s2)nc1`, the Potency is 2.9 µM (active).

Consider `C=C1C(=O)OC2C1CCC1(C)C(O)CCC(=C)C21` (centres undefined), for which the Potency was 18.3 µM (active).

For `C=C1C(=O)O[C@@H]2[C@H]1CC[C@H](C)[C@]1(CCC(=O)O1)C2(C)O` (some centres undefined), the Potency was 20.5 µM (active).

Regarding `CC(=O)OC[C@]12[C@H](OC(C)=O)C(=O)[C@@H]3[C@@H](O)[C@@]14O[C@@]3(C)COC(=O)c1cccnc1[C@@H](C)[C@H](C)C(=O)O[C@@H]([C@H](O)[C@@H]2OC(C)=O)[C@]4(C)O`, the Potency was 5.41 µM (active).

On to `CC1OC(=O)C[C@@H]2C(C(=O)O)=CO[C@@H](O[C@H]3O[C@H](CO)[C@@H](O)[C@H](O)[C@H]3O)[C@H]12` (some centres undefined), for which the Potency entry was “inactive”.

Regarding `CC(C)NC(=O)N1CC[C@H](N=C2Nc3cc(F)ccc3N(CC(F)F)c3ccc(Cl)cc32)C1`, the activity change, negative = viability loss was -17% [at 9.23 µM] (inactive).

Take `CN1CCN(Cc2ccc(NC(=O)Cc3ccc(Oc4cc(NC(=O)C5CC5)ncn4)cc3)cc2C(F)(F)F)CC1`: the Potency is 0.649 µM (active).

On to `Cn1cc(-c2cnn3c(N)c(Br)c([C@@H]4CCCNC4)nc23)cn1`, for which the Potency is 1.15 µM (active) and 3.72 µM (active).

Consider `CC[C@H]1OC(=O)[C@H](C)[C@@H](O[C@H]2C[C@@](C)(OC)[C@@H](O)[C@H](C)O2)[C@H](C)[C@@H](O[C@H]2O[C@H](C)C[C@H](N(C)C)[C@H]2O)[C@](C)(O)C[C@@H](C)C(=O)[C@H](C)[C@@H](O)[C@]1(C)O`, for which the Potency result was “inactive”.

In the case of `CC(C)C[C@H](NC(=O)CNC(=O)OCc1ccccc1)C(=O)N[C@@H](Cc1ccccc1)C(=O)CCl` (Cbz-Gly-Leu-Phe-CH2Cl), the Potency was 7.28 µM (active).

For the molecule `CC1(C)C2CCC(CO[C@@H]3O[C@H](CO[C@@H]4OC[C@](O)(CO)[C@H]4O)[C@@H](O)[C@H](O)[C@H]3O)C1C2` (some centres undefined), the Potency result was “inactive”.

Take `C[C@]12CC[C@@H]3c4ccc(O)c(O)c4CC[C@H]3[C@@H]1CCC2=O`: the Potency is 18.3 µM (active).

The record behind these values is PubChem BioAssay (NCATS).
